The values that follow come from the supplement of paper PMC11417369.

In all, about 25,000 sequences were measured (“ln(normalized median fluorescence intensity)”: median about 9.7, highest 2% from about 11 on). Only a selection was taken, and the highest values are over-represented in it overall.

The experiment relates to PfAP2-HC AP2 domain (GST-tagged). The experiment is described as follows: gcPBM binding intensity (ln(normalized median fluorescence intensity)); higher = stronger DNA binding. In outline: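 Using an Agilent 4 × 180k array, primer-extended double-stranded 36-bp intergenic genomic probes and negative controls were exposed for 1 h to GST-fused P. falciparum DNA-binding domains expressed in E. coli. Binding was carried out in 1× PBS with 1% milk, 0.2 mg/ml BSA, 0.5% salmon testes DNA and 0.03% Triton X-100, and protein was detected with Alexa488 anti-GST antibody and a 488 nm scan. Binding intensity is the highest Masliner-normalised natural-log median intensity across replicate spots of either probe orientation.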
As for “ATATTCATTAACCACACACACAAAAAAAATAAAATT [CACACA_site3801]”, the “gcPBM binding intensity (ln)” value was determined as 10.2.
Next, “TATTATATCTTATATGTATATTCCCACAAATTATAT [GTGCAC_negctrl_site362]”: 9.59; “ATTTTTTTTTTTTTTTTTTTTTTTTGGAGAAAGAGA [CACACA_negctrl_site1119]”: 8.98.
Next, “GATAATTACGGACACACACACACACGCACAACTAAA [CACACA_site7254]”: 10.7.
Consider “TCATTTTATTTTTTCACACACACATCTATATTTATA [CACACA_site7547]”, for which the “gcPBM binding intensity (ln)” value turned out to be 10.2.
Next, “ATTAAATACATTAACACACACACAAATATGTACATA [CACACA_site7372]”: 11; “ATTCATTCATATGTTACACACACACCCACCCATAAA [CACACA_site9066]”: 10.1; “ATGATACATAAAGAATATAAAACATGAAATATAATA [CACACA_negctrl_site1461]”: 9.79.
For “TATAAGAGAATATATACACACAAAAATAAATACAGT [CACACA_site5000]”, the “gcPBM binding intensity (ln)” value stood at 10.9.
Next, “AAGGATATAAAAAAACGTACGTACGATAATATAATT [XGTACX_site1292]”: 9.86; “TATATATATATATATTGTACATAATGTATATATGTT [XGTACX_site3448]”: 9.74.
Next, “TAAAGAAATAAATACATACACACATATATATATATA [CACACA_site3363]”: 9.89; “ATATATATTTATAATCGTACGTACCTAACAATACAA [XGTACX_site4510]”: 9.62; “ATATTTATGTAATGTTTGATTTTTTTTTTATGTGTG [CACACA_negctrl_site1422]”: 9.88.
Next, TTTGTTTGTAAAATGTTGCACTTTCTTTTGCTGATA: 9.66.
As for “AAAAAAAAAAAACACACACACACAAATACATACACA [CACACA_site706]”, the “gcPBM binding intensity (ln)” value came out at 10.7.
The figure for “AAAAGGAACAGACACACACACATATATAAATATGTA [CACACA_site7656]” is 10.5; for “TTGGCATACAGACACACACACACACCCCCACATATA [CACACA_site590]” it is 10.9.
The figure for “TAATAAAATAATATCACACATATTTATATATATTAT [CACACA_site5814]” is 9.61; for “CACACCCACAGACACACACACACATATATATATATA [CACACA_site363]” it is 10.8; for “TCTCATAGTAGACACACACACACACGCACATATATA [CACACA_site6916]” it is 11.3.
The figure for “TATAGCAAAAAATTTACACACATGTTTTTTCTATAC [CACACA_site325]” is 9.9.
In the case of “TTTTGAAGTAATACATGTACTTAAATTACTAAAAAA [XGTACX_site1955]”, the “gcPBM binding intensity (ln)” value was 9.47.
The figure for “CTATAATAATAAAGTGAACACACACCGATAATATAT [CACACA_site9377]” is 10.1.
Next, TTGTGTACATATTAAGTGCATATATATATATATATA: 10.4; “AACAATCAAATAGACACACACACACCCAAACATAAA [CACACA_site2757]”: 10.6; “AATAAATATATGTACACACACAAATATATACATATC [CACACA_site1903]”: 10.2.
As to “CTTATATAATTCGATAGTACATATTTTTATATATAT [XGTACX_site4045]”, the “gcPBM binding intensity (ln)” value is 9.68.
The figure for “AATGTTTAATATAACGCATGCCTTAATATAGAATGC [TGCATGCA_site463]” is 9.59.
As to “ATTTCATAAATTAAACGTACATAATACACACACATG [XGTACX_site4155]”, the “gcPBM binding intensity (ln)” value is 11.
“TTCCCATGTAATATTAAACACACACCCATATAACAC [CACACA_site7905]”: the “gcPBM binding intensity (ln)” value was found to be 10.5.
Next, “GTTACACAAACAAACACACACACACGCACGCACAAA [CACACA_site7191]”: 11.3; “ATAAAACAAAGACACACACACATACACAAAAAAAAA [CACACA_site7752]”: 10.5; “AAAGGATACAGACACACACACACATATATATATATA [CACACA_site906]”: 10.8.
The figure for “CAGGCGTGAAATATACGTACACACATTATTTATATT [XGTACX_site5337]” is 9.94; for “AAAGAACAAATAAAACATAAAATAATATATATAGAT [CACACA_negctrl_site1764]” it is 10.1.
The figure for “CTGCGTTTAATATGCGTGCACCTTGGTTTTATATCT [GTGCAC_site9525]” is 9.83; for “TAAATAAAAAGACACACACACATATTTATATTTATA [CACACA_site7135]” it is 10.4; for “ACATATATATTTATATGTACATATATTTATATATAT [XGTACX_site7469]” it is 9.64.
Consider “TTATAGAGCTTATTCACACATACATATGTATTTATA [CACACA_site5775]”, for which the “gcPBM binding intensity (ln)” value was 9.87.
Next, “AAAATCACAAAACACACACACACAAAAAAAAAAAAA [CACACA_site1443]”: 10.5; “AAAAAAAAAAAAAACACACACACACGCATAAATATA [CACACA_site6217]”: 11.5.
The figure for “ATTTACATAAATTGCATATATCGATGTAAATAAATA [CACACA_negctrl_site1150]” is 9.5; for “AATCCTTACGAACACACACACACGAATAAATAAAAA [CACACA_site6363]” it is 10.8.
